Experimental data from the supplement of paper PMC12669032.

Legend:
Assay in all cases: growth AUC relative to DMSO control (median of replicates) (fraction); higher = more growth (less inhibition), active = hit call of the paper
Settings in all cases: 20 µM; 24 h;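 active = AUC reduced over 20% with Padj below 0.05 in at least 2 of 3 replicates; inactive = otherwise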
Coprococcus comes = tested on: Coprococcus comes
Outline: (§1)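 Gut bacterial monocultures were grown anaerobically at 37 °C in mGAM, starting at OD600 0.05, with 20 µM compound (1% DMSO) in round-bottom 96-well plates under pierced gas-permeable seals. OD600 was read hourly for 24 h. Area under the growth curve (minimum OD set to 0) was normalised to the plate median of DMSO controls, or to row and column medians on the industrial chemical plate. The value is the median of three biological replicates grown on separate days.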

Escherichia coli ED1a = tested on: Escherichia coli ED1a
Outline: as §1

Escherichia coli IAI1 = tested on: Escherichia coli IAI1
Outline: as §1

Eubacterium rectale = tested on: Eubacterium rectale
Outline: as §1

[1] = tested on: Fusobacterium nucleatum subsp. animalis
Outline: as §1

Lactobacillus gasseri = tested on: Lactobacillus gasseri
Outline: as §1

Lactobacillus paracasei = tested on: Lactobacillus paracasei
Outline: as §1

Odoribacter splanchnicus = tested on: Odoribacter splanchnicus
Outline: as §1

[2] = tested on: Parabacteroides distasonis
Outline: as §1

Parabacteroides merdae = tested on: Parabacteroides merdae
Outline: as §1

Roseburia intestinalis = tested on: Roseburia intestinalis
Outline: as §1

Streptococcus salivarius = tested on: Streptococcus salivarius
Outline: as §1

Measured: growth AUC

CCN(CC)c1c([N+](=O)[O-])cc(C(F)(F)F)c(N)c1[N+](=O)[O-]
inactive: Coprococcus comes 0.982 | Escherichia coli ED1a 1.05 | Escherichia coli IAI1 1.02 | Eubacterium rectale 0.977 | [1] 1.06 | Lactobacillus gasseri 1.04 | Lactobacillus paracasei 1.06 | Odoribacter splanchnicus 0.955 | [2] 0.897 | Parabacteroides merdae 0.928 | Roseburia intestinalis 0.984 | Streptococcus salivarius 1.03

CC[C@H]1CCCC(O[C@H]2CC[C@H](N(C)C)[C@@H](C)O2)[C@@H](C)C(=O)C2=C[C@@H]3[C@@H](C=C(C)[C@@H]4C[C@@H](O[C@@H]5O[C@@H](C)[C@H](OC)[C@@H](OC)[C@H]5OC)C[C@@H]34)[C@@H]2CC(=O)O1.CC[C@H]1CCCC(O[C@H]2CC[C@H](N(C)C)[C@@H](C)O2)[C@@H](C)C(=O)C2=C[C@@H]3[C@@H](C=C[C@@H]4C[C@@H](O[C@@H]5O[C@@H](C)[C@H](OC)[C@@H](OC)[C@H]5OC)C[C@@H]34)[C@@H]2CC(=O)O1 (some centres undefined)
inactive: Coprococcus comes 0.973 | Escherichia coli ED1a 0.963 | Escherichia coli IAI1 0.966 | Eubacterium rectale 0.985 | [1] 0.995 | Lactobacillus gasseri 0.879 | Lactobacillus paracasei 0.902 | Odoribacter splanchnicus 1.04 | [2] 1.01 | Parabacteroides merdae 0.925 | Roseburia intestinalis 1.03 | Streptococcus salivarius 0.972

COP(=O)(OC)Oc1ccc(SC)c(C)c1
inactive: Coprococcus comes 0.991 | Escherichia coli ED1a 1 | Escherichia coli IAI1 1.02 | Eubacterium rectale 0.96 | [1] 0.986 | Lactobacillus gasseri 1.1 | Lactobacillus paracasei 1 | Odoribacter splanchnicus 0.994 | [2] 1.02 | Parabacteroides merdae 1.05 | Roseburia intestinalis 1.02 | Streptococcus salivarius 1

CCCCCCCCCCCCCN1CC(C)OC(C)C1 (centres undefined)
inactive: Coprococcus comes 0.999 | Escherichia coli ED1a 1.01 | Escherichia coli IAI1 0.966 | Eubacterium rectale 0.991 | [1] 0.964 | Lactobacillus gasseri 0.937 | Lactobacillus paracasei 1.08 | Odoribacter splanchnicus 0.984 | [2] 0.984 | Parabacteroides merdae 0.973 | Roseburia intestinalis 0.937 | Streptococcus salivarius 1.01

Cc1cc(Cl)ccc1O
inactive: Coprococcus comes 0.989 | Escherichia coli ED1a 1 | Escherichia coli IAI1 1.02 | Eubacterium rectale 1.02 | [1] 1.07 | Lactobacillus gasseri 0.979 | Lactobacillus paracasei 0.873 | Odoribacter splanchnicus 1.07 | [2] 1.02 | Parabacteroides merdae 1.04 | Roseburia intestinalis 1.01 | Streptococcus salivarius 1.04

CCNS(=O)(=O)C(F)(F)C(F)(F)C(F)(F)C(F)(F)C(F)(F)C(F)(F)C(F)(F)C(F)(F)F
inactive: Coprococcus comes 0.995 | Escherichia coli ED1a 0.987 | Escherichia coli IAI1 0.99 | Eubacterium rectale 0.975 | [1] 0.968 | Lactobacillus gasseri 1.05 | Lactobacillus paracasei 0.891 | Odoribacter splanchnicus 0.978 | [2] 1.01 | Parabacteroides merdae 0.947 | Roseburia intestinalis 1.03 | Streptococcus salivarius 0.96

CC(C)(C)C(O)(CCc1ccc(Cl)cc1)Cn1cncn1 (centres undefined)
inactive: Coprococcus comes 1.02 | Escherichia coli ED1a 1.01 | Escherichia coli IAI1 0.991 | Eubacterium rectale 0.879 | [1] 1.05 | Lactobacillus gasseri 1.04 | Lactobacillus paracasei 0.968 | Odoribacter splanchnicus 0.973 | [2] 0.903 | Parabacteroides merdae 0.962 | Roseburia intestinalis 1.1 | Streptococcus salivarius 1.01

CS(=O)(=O)c1ccc(C(=O)C2C(=O)CCCC2=O)c([N+](=O)[O-])c1
inactive: Coprococcus comes 0.966 | Escherichia coli ED1a 1 | Escherichia coli IAI1 0.985 | Eubacterium rectale 0.882 | [1] 0.97 | Lactobacillus gasseri 1.04 | Lactobacillus paracasei 1.02 | Odoribacter splanchnicus 0.736 | [2] 0.998 | Parabacteroides merdae 0.948 | Roseburia intestinalis 0.976 | Streptococcus salivarius 1.03

O=P(OCCCl)(OCCCl)OCCCl
inactive: Coprococcus comes 0.916 | Escherichia coli ED1a 0.98 | Escherichia coli IAI1 0.963 | Eubacterium rectale 0.89 | [1] 0.88 | Lactobacillus gasseri 0.98 | Lactobacillus paracasei 1.09 | Odoribacter splanchnicus 0.868 | [2] 0.989 | Parabacteroides merdae 0.921 | Roseburia intestinalis 0.928 | Streptococcus salivarius 1.03

OC(Cn1cncn1)(c1ccc(F)cc1)c1ccccc1F (centres undefined)
inactive: Coprococcus comes 0.975 | Escherichia coli ED1a 1.04 | Escherichia coli IAI1 0.98 | Eubacterium rectale 0.958 | [1] 1.02 | Lactobacillus gasseri 0.962 | Lactobacillus paracasei 0.909 | Odoribacter splanchnicus 0.979 | [2] 1.01 | Parabacteroides merdae 0.995 | Roseburia intestinalis 0.966 | Streptococcus salivarius 1.01

CNC(=O)Oc1cccc2c1OC(C)(C)C2
inactive: Coprococcus comes 1.02 | Escherichia coli ED1a 1.04 | Escherichia coli IAI1 0.985 | Eubacterium rectale 1.02 | [1] 1.07 | Lactobacillus gasseri 0.946 | Lactobacillus paracasei 0.994 | Odoribacter splanchnicus 1.06 | [2] 0.992 | Parabacteroides merdae 1 | Roseburia intestinalis 0.992 | Streptococcus salivarius 1.03

CCCCOC(=O)N(C)SN(C)C(=O)Oc1cccc2c1OC(C)(C)C2
inactive: Coprococcus comes 1 | Escherichia coli ED1a 1.07 | Escherichia coli IAI1 1.01 | Eubacterium rectale 1.2 | [1] 0.942 | Lactobacillus gasseri 0.966 | Lactobacillus paracasei 1.05 | Odoribacter splanchnicus 1.03 | [2] 1.03 | Parabacteroides merdae 1.01 | Roseburia intestinalis 0.992 | Streptococcus salivarius 1.02
